According to PubChem BioAssay (NCI):
About 83,000 compounds went through this panel and 20% of them were active in at least one assay; those are over-represented in the sample as a whole.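 Testing used 96-well plates and a 48-hour single-concentration exposure. Example: -40 means 40% of the starting cells died.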 Values without a mark were called inactive. Calls of active or inactive are those of the source. How the source made its calls: active means growth percent below 10; inactive means the rest.

Legend:
Experiment in all cases: NCI-60 one-dose screen, 48 h (100 = growth as untreated, 0 = no growth, -100 = all killed)
Conditions in all cases: 10 µM unless noted
DU-145 prostate = system: DU-145 prostate
K-562 leukemia = system: K-562 leukemia
MALME-3M melanoma = system: MALME-3M melanoma
MDA-MB-231 breast = system: MDA-MB-231 breast
RXF 393 renal = system: RXF 393 renal
SF-268 CNS = system: SF-268 CNS
SF-295 CNS = system: SF-295 CNS
SF-539 CNS = system: SF-539 CNS
UACC-257 melanoma = system: UACC-257 melanoma
M14 melanoma = system: M14 melanoma
HCT-15 colon = system: HCT-15 colon
HT29 colon = system: HT29 colon
SNB-75 CNS = system: SNB-75 CNS
SNB-19 CNS = system: SNB-19 CNS
PC-3 prostate = system: PC-3 prostate
SK-MEL-5 melanoma = system: SK-MEL-5 melanoma
UACC-62 melanoma = system: UACC-62 melanoma
LOX IMVI melanoma = system: LOX IMVI melanoma
SK-MEL-28 melanoma = system: SK-MEL-28 melanoma
U251 CNS = system: U251 CNS

Compound | growth (DU-145 prostate) | growth (K-562 leukemia) | growth (MALME-3M melanoma) | growth (MDA-MB-231 breast) | growth (RXF 393 renal) | growth (SF-268 CNS) | growth (SF-295 CNS) | growth (SF-539 CNS) | growth (UACC-257 melanoma) | growth (M14 melanoma) | growth (HCT-15 colon) | growth (HT29 colon) | growth (SNB-75 CNS) | growth (SNB-19 CNS) | growth (PC-3 prostate) | growth (SK-MEL-5 melanoma) | growth (UACC-62 melanoma) | growth (LOX IMVI melanoma) | growth (SK-MEL-28 melanoma) | growth (U251 CNS)
Nc1nc2c(c3ncncc13)C(c1cccc(C(F)(F)F)c1)Cc1ncncc1-2 (configuration not stated) | 15.6% | 16.9% | 66.2% | 45% | 6.31% (active) | 45.8% | 11.9% | -26.6% (active) | 67.9% | 11.4% | 27% | 9.73% (active) | 8.31% (active) | 33.9% | 26.4% | 21.1% | 43.4% | 36.8% | 63.7% | 
O=C(Nc1cccc2[nH]c(C(F)(F)F)nc12)c1ccc(F)cc1 | 88.3% | 24.8% | 74% | 83.7% | 88% | 86.1% | 86.6% | 80% | 89.7% | 92% | 96.9% | 99.3% | 97.3% | 78.6% |  | 69.5% | 51.6% | 87.8% | 79.7% | 71.7%
COc1cc(-c2nn(-c3ccc(NC(=O)c4cc(Cl)cc(Cl)c4)cc3)cc2-c2ccncc2)ccc1Cl | 96.9% | 23.4% | 104% | 80.9% | -17.1% (active) | 76.9% | -1.01% (active) | 60.2% | 102% | 62.9% | 22.6% | 16.9% | 54% | 87.7% |  | 79.4% | 70.4% | 71.6% | 85.5% | 55.7%
NC(=O)c1c(Nc2ccccc2)nn2cc(-c3nc4ccccc4s3)c(N)nc12 | 107% | 93.1% | 96% | 84.7% | 102% | 95.6% | 98.7% | 95.3% | 118% | 93.5% | 101% | 103% | 88.9% | 92.7% | 91.4% | 97.3% | 97.3% | 94% | 113% | 
CC(=O)Nc1nc(C)c(C(=O)NNS(=O)(=O)c2ccccc2)s1 | 135% | 149% | 96.5% | 107% | 110% | 117% | 132% | 101% | 103% | 97.6% | 114% | 118% | 88.2% | 105% |  | 105% | 109% | 99.1% | 125% | 103%
CC(=O)/C(=C\c1c(-c2ccccc2)[nH]c2ccccc12)S(=O)(=O)c1ccccc1 | -18.7% (active) | -53.4% (active) | 62.6% | 4.14% (active) | -28.2% (active) | 7.87% (active) | -41.4% (active) | -38.1% (active) | -6.16% (active) | 5% (active) | 13.5% | 11.3% | -23.1% (active) | 53.7% |  | 9.11% (active) | 13.6% | -33.3% (active) | 26.8% | 17.5%
CCCCCCCCCCCCOC(=O)/C=C\C(=O)NC(N)=O | 95.4% | 44.2% | 102% | 93.5% | 69.3% | 107% | 102% | 95.5% | 85.2% | 93.6% | 57.9% | 88.6% | 81.5% | 91.6% | 71.6% | 99.6% | 82% |  | 99.2% | 74%
OCC(O)C(O)CC1SCCS1 (configuration not stated) | 108% | 83% | 101% | 114% | 102% | 99.4% | 104% | 103% | 105% | 97.9% | 104% | 101% | 94.7% | 94.8% | 102% |  | 97.7% | 91.8% | 110% | 99.9%
O=C(Nc1ccc(-n2cc(-c3ccncc3)c(-c3ccc(Cl)c(O)c3)n2)cc1)c1cc(Cl)cc(Cl)c1 | 72.8% | 13.9% | 24.7% | 24.2% | -69% (active) | 74.5% | -61.6% (active) | 26% | 54.7% | -49.1% (active) | 11.1% | 1.94% (active) | 16.4% | 72.4% |  | -85.1% (active) | 39.2% | 40.3% | 29.7% | 41.9%
N=C(c1ccccc1)N(Cc1ccccc1)Cc1ccccc1 | 111% | 76.2% | 93.8% | 79.6% | 85% | 103% | 59.2% | 103% | 94% | 78% | 74.8% | 53.4% | 97.7% | 99.8% | 81.5% | 104% | 87.3% |  | 98.8% | 96.7%
CCc1ccc(C(=Nc2ccc(N(C)C(=O)CN3CCN(C)CC3)cc2)c2c(O)[nH]c3ccc(C(=O)OC)cc23)cc1 | -11.5% (active) | -60.7% (active) | -91.8% (active) | -71% (active) | -96.8% (active) | -69.9% (active) | -88% (active) | -98.5% (active) | -67.4% (active) | -86.7% (active) | -73.2% (active) | -66.3% (active) | -97.3% (active) | -84.9% (active) | -60.9% (active) | -98.1% (active) | -57.5% (active) | -93.9% (active) | -87.3% (active) | 
CC(=O)N1CCN(CCNC(=O)n2cc(-c3ccncc3)c(-c3cc(O)cc(Cl)c3)n2)CC1 | 89.5% | 53.5% | 31.9% | 82.5% | 65.2% | 96% | 80.5% | 71.6% | -34% (active) | 5.16% (active) | 51.1% | 21.7% |  | 106% | 114% | 63.6% | 27.8% | 68.3% | 31.4% | 80.1%
CCC(C)C1NC(=O)C(CCCCN)NC(=O)C(CCCCN)NC(=O)C(CC(C)C)NC(=O)C(CCCCN)NC(=O)C(C(C)CC)NC(=O)C(C(C)C)NC(=O)C(C(C)CC)NC(=O)C(CCCCN)NC(=O)C(CCCCN)NC(=O)C(C)NC(=O)C(CCCCN)NC(=O)C(CC(C)C)NC1=O (configuration not stated) | 25.5% | 9.18% (active) | 9.48% (active) | -0.123% (active) | 45.2% | 19.5% | 27.4% | 67.5% | 7.94% (active) | 22.2% | 35.4% | 5.52% (active) |  | 20.9% | 6.52% (active) | 2.11% (active) | 22.1% | 50.5% | 48.2% | 6.7% (active)
